Screens from PubChem.
This is a sample that favours compounds with a hit; in the whole collection about 21% have one here.
VP16 counter: inhibits Gal4-VP16 luciferase reporter, ROR gamma counter-screen; actives 3.5% (n = 310,000); Potency, µM (doses to about 53.6 µM), hits mostly inhibitors; AID 2546; Drosophila S2 Gal4-VP16 UAS-luciferase, luminescence, 20 h;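 further: Gal4-VP16 expression switched on by copper sulfate through the metallothionein promoter; nearly all actives have a fitted effect of over 50% in size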
ELG1 DNA repair: ELG1-dependent DNA repair inhibition | HEK293T ELG1-luciferase reporter, luminescence, 16 h; DNA damage induced by 5-fluorouridine | Potency, µM (highest dose often 46.1 µM), actives largely listed as inhibitors | actives 2.3% (n = 330,000) | AID 504467; further: nearly all actives have a fitted effect of over 55% in size
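HEK293T cells expressing luciferase-tagged ELG1 (2,000/well) received 5-Fluorouridine plus compound or DMSO for 16 hr at 37 °C. Luciferase was read by ONE-Glo luminescence after 30 min at room temperature.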
RORgamma inh: ROR gamma (mouse) transcription inhibition; AID 2551; Drosophila S2 Gal4-RORgamma UAS-luciferase reporter, 20 h; P51450; actives 5.4% (n = 310,000); Potency, µM (titrated, usually from 53.6 µM), hits mostly inhibitors; further: nearly all actives have a fitted effect of over 60% in size
Target sequence (P51450 whole entry, looked up, the tested form may be a part): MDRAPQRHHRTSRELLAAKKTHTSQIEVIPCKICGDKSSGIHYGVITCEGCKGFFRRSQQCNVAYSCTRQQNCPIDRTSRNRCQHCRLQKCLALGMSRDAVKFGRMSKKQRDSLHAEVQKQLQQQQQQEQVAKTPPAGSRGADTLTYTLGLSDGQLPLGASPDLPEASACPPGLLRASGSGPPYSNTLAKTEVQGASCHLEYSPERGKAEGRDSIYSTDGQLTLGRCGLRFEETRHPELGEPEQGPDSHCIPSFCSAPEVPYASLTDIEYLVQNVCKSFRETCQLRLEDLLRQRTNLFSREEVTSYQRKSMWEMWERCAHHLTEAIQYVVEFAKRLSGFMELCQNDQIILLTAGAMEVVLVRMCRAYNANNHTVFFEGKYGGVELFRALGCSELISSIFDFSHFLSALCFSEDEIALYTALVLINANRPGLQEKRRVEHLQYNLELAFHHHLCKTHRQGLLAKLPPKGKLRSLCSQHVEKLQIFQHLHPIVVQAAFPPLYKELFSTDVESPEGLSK
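Schneider cells (Drosophila), stable Gal4 DBD–ROR gamma + UAS-luc; 1 hr cmpd preincubation; Cu2+ induction 700 uM final; 20 hr ambient; luminescence.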
TDP1 cell noCPT: qHTS for Inhibitors of human tyrosyl-DNA phosphodiesterase 1 (TDP1): qHTS in cells in absence of CPT; DT40 Tdp1-/- hTDP1 cells, no CPT, ATP luminescence, 48 h; Potency, µM (top dose mostly 46.2 µM), usual class: inhibitors; actives 15% (n = 420,000); AID 686978, 2013; further: nearly all actives have a fitted effect of over 55% in size
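Chicken DT40 Tdp1-/- cells stably complemented with human TDP1 were seeded at 400 cells/well with DMSO in place of 20 nM camptothecin. After compound pinning, cells grew at least 48 hr at 37 °C; viability read by CellTiter-Glo luminescence.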
IL-1B inflam inh: inhibitors of inflammasome signaling (IL-1 beta secretion) | THP-1 LPS/ATP IL-1B secretion, AlphaLISA, 16 h; active compounds read low | activity change, % at 57.5 µM | actives 4.7% (n = 360,000) | AID 743279; in the data active means activity change below about -50%; inconclusive means mostly about -30% to -49%
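THP-1 cells pretreated 1 hr with compounds (up to 57.5 uM final), then stimulated with LPS (250 ng/mL final) plus ATP (1.25 mM final); secreted IL-1B measured by AlphaLISA after 16 hr, decreased signal indicating inhibition.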
TDP1 cell CPT: DT40-hTDP1 cell growth loss with CPT; chicken DT40 Tdp1-/-;hTDP1 cells + 20 nM CPT, ATP luminescence, 48 h; Potency, µM (series often up to 46.2 µM), usual class: inhibitors; actives 12% (n = 420,000); AID 686979; further: nearly all actives have a fitted effect of over 55% in size
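Chicken DT40 Tdp1-/- cells complemented with human TDP1, 400 cells/well, exposed to compounds plus 20 nM camptothecin for at least 48 h at 37 C; viability read as ATP content by CellTiter-Glo luminescence.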
Hits are given with their value; - = inactive; ? = inconclusive; . = not tested or not shown; ! = a repeat was not active; [ ] = another dose, or the depositor's remark. Unless noted, the call rests on the fitted dose curve; in most records, active means well fitted curve in the direction sought with a large enough effect; inconclusive means small, poorly fitted or top-dose-only effect, or another doubt; inactive means no such curve, though single readings can be large; an effect the other way counts as inactive or inconclusive.

SMILES	VP16 counter	ELG1 DNA repair	RORgamma inh	TDP1 cell noCPT	IL-1B inflam inh	TDP1 cell CPT
CCOC(=O)C1(CCCc2ccccc2)CCN(Cc2nccn2CC)CC1	?	-	3.98µM	?	-55.1	?
CCCCN1C(=O)c2cccc3cc(O)cc(c23)C1=O	.	.	.	?	-	-
Cc1cc2nc(-c3ccc(SCC(=O)Nc4nccs4)nc3)[nH]c2cc1C	?	?	?	16µM	-	16µM
COc1ccc2c(c1)CCC1C2CCC2(C)C(O)C(=O)CC12 (stereo not drawn)	.	.	.	?	-	-
COc1ccc(C(=O)Oc2ccc(C3NC(=O)c4c(sc5c4CCN(C)C5)N3)cc2OC)cc1 (stereo not drawn)	.	.	.	16µM	.	?
O=C(NCC1CCCN(Cc2cccc(OCCO)c2)C1)c1ccc(F)cc1 (stereo not drawn)	-	-	-	-	-	-
CN(Cc1ccccc1)C(=O)c1ccc(S(=O)(=O)N(C)c2ccccc2)cc1	.	-	.	?	-	?
CCOc1ccc(NC(=O)N(Cc2ccc(C)cc2)Cc2ccccn2)cc1	-	-	-	?	-	-
CCOc1ccc(/C=N/NS(=O)(=O)c2ccc(C)cc2)cc1OC	-	-	-	-	-	-
O=C(CCl)NC1(C(=O)O)CCCC1	.	.	.	-	-	-
COc1cccc(-c2c(-c3cc(OC)cc(OC)c3)n(C)c3ccc(-c4ccc(OC)nc4)cc23)c1	.	-	.	16µM	-	18µM
CC(=O)Nc1ccc(S(=O)(=O)N2CCC3(CC2)OCCO3)cc1	-	-	-	-	-	-
CCOC(=O)[C@]12CCC=C1N(Cc1ccccc1)C(=O)[C@H](CC(=O)N1CCOCC1)C2	.	.	.	-	-	-
O=C(NCC(F)(F)F)c1cc2c(c(-c3cccc(-c4ccccc4F)c3)n1)[C@H](CCO)N(C(=O)CC1CC1)C2	.	.	.	20.6µM	-	16.4µM
CCCCn1cc2c(c1-c1cccc(C)c1)c(=O)n(C)c(=O)n2C	-	-	?	?	-	?
COc1ccc(-c2cc(C)no2)cc1S(=O)(=O)NCc1ccc(OC(C)C)cc1	-	-	-	18µM!	-	?
O=C(NCc1cccc(Cl)c1)c1cnn2c1NC(c1ccco1)CC2C(F)(F)F (stereo not drawn)	-	?	-	16µM	-53	18µM
COc1ccccc1-c1ccnc(-n2ncc(C(=O)NCc3ccncc3)c2C)n1	.	.	.	-	.	-[9.04 µM]
COc1cc(/C=C/C(=O)c2ccc(Cl)s2)cc(OC)c1O	-	?	?	29µM	-105	?
C=C(C)c1cc2c(ccc3ccc(=O)oc32)o1	.	?	.	-	-	-
Oc1ccc(/C=C/c2ccc3ccccc3n2)cc1	11µM	?	7.9µM	21µM	-	23µM
COc1cc(OC)cc(C(=O)NCCNc2nc3cc(C)cc(C)c3cc2C#N)c1	-	16µM	-[1.91 µM]	23µM	-	?
Cc1ccsc1/C=N/NC(=O)CO	-	?	-	-	-	-
Cc1ccc(CNC(=O)C(C)n2nc(C)n3c(cc4sccc43)c2=O)cc1 (stereo not drawn)	.	.	.	-	.	-
COc1ccc(NC(=O)c2c(NCc3cccs3)sc3c2CCCCC3)cc1	.	.	.	9.2µM	.	9.2µM
Cc1cccc(C2NC(=O)c3ccccc3N2)c1 (stereo not drawn)	.	.	.	5.2µM	-	3.3µM
CCN(CC)C(=O)c1c(-c2ccccc2)c(-c2ccccc2)nn(C)c1=O	.	.	.	-	.	-
CCN(CC(=O)NC(C)(C)C)C(=O)CN1c2cccc3cccc(c23)S1(=O)=O	-	-	-	-	-	-
